Experimental data reported in PubChem BioAssay AID1159580 (chemical genetic matrix, 2015).
The campaign covered roughly 5,500 compounds. About 2,000 (36%) were called active. Inconclusive results (about 18%) are left out. Rule as the data show it: active = normalized growth mostly below about 0.91 (no sharp cut-off); inconclusive = no clear call, values can overlap the other calls; inactive = mostly above about 0.92. The list shows a part of the results.

Experiment: chemical genetic growth profiling, strain panel (AID 1159580);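 also: tested at 20 µM; growth read once vehicle control cultures reached saturation at 30 °C; 1 = growth at the plate median or of vehicle wells; lower values mean less growth of the strain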
Conditions: S. cerevisiae deletion strains, growth OD

Measured: normalized growth

COc1cc([C@@H]2c3cc4c(c(O)c3C[C@H]3COC(=O)[C@@H]32)OCO4)cc(OC)c1OC
inactive: locus YAL013W, strain DEP1, active compounds read low 0.986 | locus YAL021C, strain ccr4, active compounds read low 0.995 | locus YAL026C, strain drs2, active compounds read low 0.992 | locus YAL030W, strain snc1, active compounds read low 0.986 | locus YBL061C, strain skt5, active compounds read low 0.994 | locus YBR009C, strain hhf1, active compounds read low 0.993 | locus YBR021W, strain FUR4, active compounds read low 1 | locus YBR023C, strain chs3, active compounds read low 0.999 | locus YBR171W, strain sec66, active compounds read low 0.971 | locus YBR229C, strain ROT2, active compounds read low 0.985 | locus YBR231C, strain swc5, active compounds read low 0.977 | locus YBR279W, strain paf1, active compounds read low 0.994 | locus YCL011C, strain gbp2, active compounds read low 0.996 | locus YCL016C, strain dcc1, active compounds read low 1 | locus YCL029C, strain bik1, active compounds read low 0.978 | locus YCL069W, strain vba3, active compounds read low 1 | locus YCR088W, strain abp1, active compounds read low 0.984 | locus YDL005C, strain med2, active compounds read low 0.979 | locus YDL035C, strain GPR1, active compounds read low 0.981 | locus YDL040C, strain nat1, active compounds read low 0.994 | locus YDL074C, strain BRE1, active compounds read low 1.05 | locus YDL101C, strain DUN1, active compounds read low 0.985 | locus YDL134C, strain PPH21, active compounds read low 0.997 | locus YDL185W, strain tfp1, active compounds read low 0.959 | locus YDL192W, strain arf1, active compounds read low 0.972 | locus YDR001C, strain nth1, active compounds read low 0.988 | locus YDR069C, strain doa4, active compounds read low 0.981 | locus YDR101C, strain arx1, active compounds read low 0.995 | locus YDR137W, strain rgp1, active compounds read low 0.993 | locus YDR150W, strain NUM1, active compounds read low 0.973 | locus YDR159W, strain sac3, active compounds read low 0.967 | locus YDR162C, strain NBP2, active compounds read low 0.998 | locus YDR195W, strain ref2 0.93 | locus YDR297W, strain sur2, active compounds read low 0.976 | locus YDR318W, strain mcm21, active compounds read low 0.986 | locus YDR334W, strain swr1, active compounds read low 0.987 | locus YDR335W, strain msn5, active compounds read low 1 | locus YDR388W, active compounds read low 0.991 | locus YDR392W, strain spt3, active compounds read low 0.924 | locus YDR502C, strain sam2, active compounds read low 0.983 | locus YEL003W, strain gim4, active compounds read low 0.983 | locus YEL037C, strain rad23, active compounds read low 0.993 | locus YEL061C, strain CIN8 (second series), active compounds read low 1 | locus YEL061C, strain CIN8, active compounds read low 0.99 | locus YER015W, strain faa2, active compounds read low 1 | locus YER016W, strain bim1, active compounds read low 0.979 | locus YER110C, active compounds read low 0.971 | locus YER111C, strain swi4, active compounds read low 0.989 | locus YER155C, strain BEM2 (second series), active compounds read low 0.96 | locus YER155C, strain BEM2, active compounds read low 0.994 | locus YER167W, strain BCK2, active compounds read low 0.976 | locus YFR010W, strain ubp6, active compounds read low 0.995 | locus YGL078C, strain dbp3, active compounds read low 0.986 | locus YGL086W, strain mad1, active compounds read low 0.982 | locus YGL167C, strain pmr1, active compounds read low 0.991 | locus YGL173C, strain kem1, active compounds read low 0.98 | locus YGL227W, strain vid30, active compounds read low 0.983 | locus YGL240W, strain doc1, active compounds read low 0.961 | locus YGL248W, strain PDE1, active compounds read low 0.988 | locus YGL253W, strain hxk2, active compounds read low 0.994 | locus YGR078C, strain PAC10, active compounds read low 1.03 | locus YGR135W, strain pre9, active compounds read low 1.02 | locus YGR229C, strain SMI1, active compounds read low 1.05 | locus YGR252W, strain gcn5, active compounds read low 1.04 | locus YHR013C, strain ard1, active compounds read low 1 | locus YHR027C, strain rpn1, active compounds read low 0.976 | locus YHR030C, strain SLT2, active compounds read low 0.979 | locus YHR079C, strain IRE1 (second series), active compounds read low 0.983 | locus YHR094C, strain hxt1, active compounds read low 0.974 | locus YHR129C, strain ARP1, active compounds read low 0.993 | locus YHR142W, strain chs7, active compounds read low 1.02 | locus YHR200W, strain rpn10, active compounds read low 0.975 | locus YIL066C, strain RNR3, active compounds read low 0.983 | locus YIL073C, strain SPO22, active compounds read low 0.923 | locus YIL125W, strain kgd1, active compounds read low 0.986 | locus YIR030C, strain dcg1, active compounds read low 0.982 | locus YJL092W, strain hpr5, active compounds read low 0.999 | locus YJL095W, strain BCK1 (second series), active compounds read low 0.987 | locus YJL095W, strain BCK1, active compounds read low 1.05 | locus YJL115W, strain asf1, active compounds read low 0.987 | locus YJL129C, strain trk1, active compounds read low 0.962 | locus YJL134W, strain LCB3, active compounds read low 0.982 | locus YJL154C, strain vps35, active compounds read low 0.987 | locus YJL164C, strain tpk1, active compounds read low 1 | locus YJL166W, strain qcr8, active compounds read low 0.995 | locus YJL168C, strain set2, active compounds read low 0.985 | locus YJL187C, strain SWE1 (second series), active compounds read low 1.01 | locus YJL187C, strain SWE1, active compounds read low 0.983
